# Experimental data published in PubChem BioAssay AID504621 (Broad Institute, 2011).
# Hit rate of the full screen: of about 310,000 compounds, about 970 (0.31%) were called active. The sample as a whole holds a higher share of actives than the screen did. Values without a mark were called inactive.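 How the source made its calls: active means every replicate shows inhibition above about 80%, whatever the replicate mean (limit read from the data); inconclusive means mean inhibition reaches the set limit but some replicate falls short; inactive means the rest.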
# Experiment: reduced ATP signal of yeast carrying P. falciparum Hsp90 – S. cerevisiae, BacTiter-Glo luminescence, single point, set 2, antimalarial PfHsp90 inhibitor project, primary screen (AID 504621);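 further: yeast relying on Plasmodium falciparum Hsp90 in place of its own; 0% = DMSO neutral controls and 100% = 20 µM radicicol positive controls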
# Conditions: S. cerevisiae expressing PfHsp90, growth, 48 h, at 9.4 µM, active compounds read high, yeast lacking PDR1 and PDR3 efflux regulators
row,SMILES,inhibition
1,CCNC(=O)N1CCCC(C(=O)c2ccc(-c3ccccc3)cc2)C1 (stereo not drawn),-1.67%
2,O=C1C(Cl)=C(Oc2ccccc2)C(=O)c2ccccc21,104% (active)
3,COc1ccc2sc(-c3ccc(N(C)C)cc3)c(-c3ccc4cc[nH]c4c3)c2c1,-6.56%
4,O=C(Nc1ccc2ccccc2c1[N+](=O)[O-])c1ccccc1,-14.2%
5,COC1C(CO)OC(n2cnc3c(=S)nc(N)[nH]c32)C1O (stereo not drawn),24.5%
6,O=[N+]([O-])/C=C/c1ccc2c(ccn2Cc2ccccc2)c1,104% (active)
7,Cc1cccc(C=CC(=O)c2ccc(Cl)cc2)c1,5.15%
8,CC(=O)CCC(=O)c1ccc2ccccc2c1,14.9%
9,COC(=O)c1ccc(NCc2cc(O)ccc2O)cc1,30.3%
10,O=C(Nc1ccccc1)c1nnsc1S(=O)(=O)c1ccc(Cl)cc1,126% (active)
11,O=C(/C=C/c1cccc([N+](=O)[O-])c1)N1CCN(Cc2ccccc2)CC1,0.555%
12,NS(=O)(=O)c1ccc(CCNC(=O)c2ccc(Cl)c(S(=O)(=O)N3CCCCCC3)c2)cc1,-11.9%
13,CCCCN(C(=O)CSCc1ccc(C)cc1)c1c(N)n(Cc2ccccc2)c(=O)[nH]c1=O,-17.2%
14,Cn1nccc1C(=O)N1CCCC(C(=O)c2ccc(Oc3ccccc3)cc2)C1 (stereo not drawn),-45.9%
15,COc1ccc(CC(=O)NC(C)c2ccc(Cl)c(Cl)c2)cc1S(=O)(=O)N1CCOCC1 (stereo not drawn),15.2%
16,O=[N+]([O-])c1ccc(NS(=O)(=O)c2ccccc2)c(Cl)c1,-12%
17,Cc1nc2nc(SCC(=O)NCc3ccco3)nn2c(C)c1Cc1ccccc1,-0.223%
18,Oc1ccc(-c2nc3ccccc3nc2-c2ccc(O)cc2O)c(O)c1,6.66%
19,CCN1/C(=C\c2ccc3ccccc3[n+]2CC)Sc2cc(C)ccc21,87.5% (active)
20,O=C(NC1=CC(=O)c2ccccc2C1=O)c1ccccc1,54.3%
21,CN(O)C(=S)c1ccccc1,104% (active)
22,CCC(=O)/C(=C(/O)c1ccccc1)c1nc2ccccc2[nH]1,-12.2%

row,SMILES,inhibition
1,C=CC[C@@H](Cc1ccc(F)cc1)C(=O)OC[C@H]1CCCN1C(=O)[C@H](CC=C)CC(=O)N(CCO)Cc1ccccc1,6.25%
2,COc1ccc(C(CNC(=O)c2cccc(S(=O)(=O)Nc3ccc(Br)cc3)c2)N(C)C)cc1 (stereo not drawn),3.14%
3,O=S1(=O)CCOC[C@H](Cc2ccccc2)N1Cc1ccccc1Br,10.2%
4,CC1=CC(=NNS(=O)(=O)c2ccc([N+](=O)[O-])cc2)CC(C)(C)C1,-10.2%
5,O=C(CSc1ccc(-c2ccc(-n3cccn3)cc2)nn1)Nc1ccc([N+](=O)[O-])cc1,2.41%
6,Oc1ccccc1/C=N/n1c(-c2cccs2)n[nH]c1=S,-9.75%
7,CN(C)C(=S)N=c1ssc(=S)n1Cc1ccco1,-41.1%
8,O=c1nc2s/c(=C\c3ccco3)c(=O)n2nc1Cc1ccccc1,109% (active)
9,Cc1ccc2nc(Nc3ccccc3)cc(C)c2c1,-1.32%
10,Cc1cc(OCCCC(=O)Nc2cc(S(=O)(=O)N3CCOCC3)ccc2N2CCOCC2)ccc1Cl,-7.69%
11,COc1ccc(/C=C2/CCCc3ccccc3C2=O)cc1,17.4%
12,CN(C(=O)c1cccc(NC(=O)Cc2ccc(NC(=O)C3CCCN(C(=O)C4CCCC4)C3)cc2)c1)C1CCC1 (stereo not drawn),3.19%
13,COc1ccc(Cl)cc1C=CC=Nc1ccc(S(N)(=O)=O)cc1,4.35%
14,CC(C)C[C@H]1CN([C@@H](CC(C)C)CN2CCC[C@@H]2CN2C(=O)C(=O)NC[C@@H]2Cc2ccccc2)C(=O)C(=O)N1CCc1ccccc1,1.81%
15,COc1ccc(Nc2ccc3ccccc3c2)cc1,-39%
16,CCCCCCCCNS(=O)(=O)CCNC1CCCCC1,21.1%
17,COc1cccc(CNC(=O)CCCC(=O)Nc2cccc([N+](=O)[O-])c2)c1,-1.23%
18,O=C(CCC(=O)OCc1ccc(Cl)cc1)Nc1ccccc1,-21.6%
19,O=C1C=CC(=O)N1c1ccc(N2CCCCC2)cc1,109% (active)
20,CN(C)CCNC(=O)c1ccc(Cl)c2cc3ccccc3nc12,-3.1%
21,COCC(=O)N(C)[C@H]1C[C@H]2c3cc(Oc4ccccc4C)ccc3CCN2C(=O)[C@H]1[C@H](C)O,-8.3%
22,CC(=O)Oc1ccc(OC(C)=O)c2c1C1C=CC2CC1,-4.99%

row,SMILES,inhibition
1,O=C(/C(=C/c1cccc(Cl)c1)c1nc2ccccc2[nH]1)c1ccccc1,86.9% (active)
2,C#CCOCCOCCOCCNc1nc(N2CCN(C(=O)Cn3cc(CCO)nn3)CC2)nc(N2CCN(C(=O)[C@H](CCCCN)n3cc(CCCC)nn3)CC2)n1,-9.73%
3,Cc1nn(-c2ncccn2)c2c1C(=O)CC(C)(C)C2Br (stereo not drawn),-6.87%
4,COc1ccc(CNCCCNCc2ccc(OC)c(OC)c2)cc1OC,-32.5%
5,CN(CC(=O)O)C(=O)c1ccccc1,28.8%
6,c1ccc(C(=NNc2nc3ccccc3s2)c2ccccn2)cc1,108% (active)
7,COC(=O)CC(CC(=O)OC)n1cccc1,10.4%
8,CCOC(=O)C1CCCN(C(=O)CN(c2ccc(OC)cc2)S(=O)(=O)c2c(C)noc2C)C1 (stereo not drawn),14.1%
9,O=C(Nc1nnc(CCOCCOCCc2nnc(NC(=O)c3ccco3)s2)s1)c1ccco1,4.41%
10,O=C(CC(O)(C(F)(F)F)C(F)(F)F)Nc1ccc(Cl)c(Cl)c1,123% (active)
11,COc1ccc(/C=C/C(=O)c2ccc(OC)cc2O)cc1,3.31%
12,CSc1ncnc2c1ncn2CC(=O)C1CCC2C3CCC4=CC(=O)CCC4(C)C3CCC12C (stereo not drawn),17%
13,COc1ccc(S(=O)(=O)NC(C)C(=O)Nc2cccc([N+](=O)[O-])c2)cc1 (stereo not drawn),4.61%
14,O=C(Cc1ccccc1)NC(=S)Nc1ccc(N2CCCCC2)cc1,-35.9%
15,Cc1ccc(S(=O)(=O)c2cc3c(=O)n4cccc(C)c4nc3n(CCc3ccccc3)c2=N)cc1C,0.767%
16,Cc1cccc(C)c1NC(=O)C(c1ccccc1)N1CC(=O)Nc2ccccc21 (stereo not drawn),-3.52%
17,COc1ccc(/C=C/C(=O)c2ccc(NS(=O)(=O)c3ccc(C)cc3)cc2)cc1O,-4.81%
18,Cc1c(NS(=O)(=O)c2cccc(C(=O)Nc3ccc(SC(F)F)cc3)c2)c(=O)n(-c2ccccc2)n1C,-2.76%
19,CCCCCCCCCCOC(=O)Cn1c(COc2cccc(OC)c2)[n+](C)c2ccccc21,-14.9%
20,CCCCCCCCCCOC(=O)Cn1c(COc2ccc(C)cc2)[n+](C)c2ccccc21,110% (active)
21,COc1ccc2c(c1)c(=Cc1ccc(N(C)C)cc1)c1cc(-c3ccccc3)[n+](C)n12,114% (active)
22,CC(=O)OCC1(O)CC23CCC4c5ccoc5CCC4(C)C2CCC1C3 (stereo not drawn),-29.4%

row,SMILES,inhibition
1,O=C(Nc1ccccc1)Oc1cccc2cccnc12,104% (active)
2,Oc1ccc(N=Nc2nccs2)c(O)c1,4.56%
3,O=C(OC12CC3CC(CC(C3)C1)C2)c1ccc(NCc2cc(O)ccc2O)cc1,124% (active)
4,Cc1cccc(C)c1NC(=O)CN(C)C(=O)CCC(=O)c1ccccc1,3.14%
5,CC(C)Cn1cnc2c(SCc3ccc(Cl)cc3)nc(N)nc21,12.6%
6,COc1ccc(NC(=O)N2CCCC(c3nc(-c4ccc(F)cc4)no3)C2)cc1 (stereo not drawn),-5.6%
7,O=C(c1ccc(-c2ccccc2)cc1)C1CCCN(C(=O)c2cncs2)C1 (stereo not drawn),90.2% (active)
8,Cc1nnsc1C(=O)N/N=C/c1ccccc1Cl,1.6%
9,Cc1ccc2c(O)c(Cc3ccccc3)c(=O)[nH]c2n1,-3.48%
10,O=C(CNC(=O)c1cc(S(=O)(=O)N2CCOCC2)ccc1N1CCCC1)Nc1ccc(F)c(F)c1,-6.44%
11,CCCCC(=O)NC(c1ccc(OC)c(OC)c1)c1ccc2cccnc2c1O (stereo not drawn),25.2%
12,CCN(/N=C/c1ccccc1)c1cc(=O)n(C)c(=O)[nH]1,-32.6%
13,CC[C@]12c3[nH]c4ccc(OC)cc4c3CCN1C(=O)C(CC(=O)NCc1ccco1)C[C@@H]2C(=O)N1CCN(C(=O)C2CC2)CC1 (stereo partly drawn),0.556%
14,CCCCC(=O)Nc1ccc(C(=O)Nc2cc(C(F)(F)F)ccc2Cl)cc1,-1.45%
15,CN(CCc1ccccc1)C(=O)c1cccc(NC(=O)Cc2cccc(NC(=O)C3CCCN(C(=O)CCc4ccccc4)C3)c2)c1 (stereo not drawn),-1.39%
16,O=C(C[C@H]1C/C=C\C[C@@H](NC(=O)OCC2c3ccccc3-c3ccccc32)C(=O)O[C@@H](c2ccccc2)CNC1=O)N[C@H](CO)Cc1ccccc1,-13.9%
17,O=S(=O)(NC1CC1)c1ccc(Cl)cc1,-7.47%
18,OCc1ccc(OCCCOc2cccc3cccnc23)cc1,24.6%
19,C=CCOC(=O)N1CCC2CC1c1cc(-c3ccc(OC)cc3)ccc12 (stereo not drawn),-3.16%
20,O=C1C=C(c2ccc(Cl)cc2)C(=O)N1Nc1ccccc1,134% (active)
21,CC(=O)Nc1ccc(S(=O)(=O)Nc2ccc(N3CCCCC3)cc2)cc1,26.6%
22,COc1cccc2oc(CCc3ccccc3)cc(=O)c12,8.03%
